# Compound activity (PubChem)
# Rev-erbA mod = Rev-erb alpha (human) modulation | P20393 | Rev-erbα–FITC-DNA binding, fluorescence polarization, 90 min | activity, % at 10 µM | 0.79% of 370,000 active;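 active = activity above about 14%, limit read from the data; passing the limit was not always enough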
# PP1 inh = counter-screen for PP5 inhibitors: inhibitors of human PP1-alpha; 0.9% of 320,000 active; P62136; inhibition, % at 6.7 µM; purified PP1alpha, OMFP fluorescence;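 active = inhibition above the mean inhibition of all tested compounds plus 3 SD, computed separately for each screening campaign, cut at about 15% in these data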
# Target sequence (P62136 whole entry, looked up): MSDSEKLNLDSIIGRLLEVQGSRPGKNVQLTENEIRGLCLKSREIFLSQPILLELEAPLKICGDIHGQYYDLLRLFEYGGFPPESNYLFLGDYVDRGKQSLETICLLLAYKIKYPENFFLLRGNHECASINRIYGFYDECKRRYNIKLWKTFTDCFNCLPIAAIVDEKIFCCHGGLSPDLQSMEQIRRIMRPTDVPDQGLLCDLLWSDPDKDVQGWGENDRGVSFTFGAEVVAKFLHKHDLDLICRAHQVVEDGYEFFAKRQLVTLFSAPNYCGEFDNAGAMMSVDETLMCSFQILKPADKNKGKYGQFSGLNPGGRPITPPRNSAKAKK
# GASC-1 inh = human JMJD2C demethylase inhibition. GST-JMJD2C(1-420) H3K9me3 demethylation, DELFIA europium. inhibition, % at 2.35 µM. 0.069% of 330,000 active. Q9H3R0;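 active = more than half of a compound's replicate wells show inhibition beyond 50%, single wells judged on their own value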;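 note: signal counts dimethyl H3K9 product captured on neutravidin plate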
# PP5 inh = inhibitors of human protein phosphatase 5 (PP5). P53041. inhibition, % at 6.7 µM. 0.18% of 320,000 active. purified PP5c, OMFP substrate fluorescence;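 active = inhibition above the campaign's mean inhibition across all tested compounds plus 3 SD, cut at about 9.5% in these data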
# KLK7 zymogen act = activators of human kallikrein-7 zymogen. purified proKLK7, EDANS-DABCYL substrate fluorescence; 100% is mature enzyme control, 0% vehicle. activation, % at 7 µM. 0.9% of 370,000 active;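 active = activation above the mean of all tested compounds plus 3 SD, computed per campaign excluding outliers beyond control limits, cut at about 13% in these data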
# Target sequence (P49862 whole entry, looked up): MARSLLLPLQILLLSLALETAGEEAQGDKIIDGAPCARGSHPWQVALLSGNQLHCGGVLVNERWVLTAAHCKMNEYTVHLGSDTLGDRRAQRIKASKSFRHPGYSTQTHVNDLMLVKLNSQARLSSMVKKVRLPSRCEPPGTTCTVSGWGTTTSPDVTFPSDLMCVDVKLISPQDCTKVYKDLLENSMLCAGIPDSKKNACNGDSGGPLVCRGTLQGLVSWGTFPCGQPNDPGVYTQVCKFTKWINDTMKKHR
# PG9 Ab binder = PG9 antibody binding by small molecule; TR-FRET gp120-PG9 antibody binding; inhibition, % at 6.7 µM; 0.43% of 360,000 active; AID 624416; in the data active = inhibition above about 8.5%
# PP5 inh confirm = confirmation of human PP5 phosphatase inhibitors; shares compounds with PP5 inh; Purified PP5, fluorogenic phosphatase substrate, fluorescence; inhibition, % at 6.7 µM; 22% of 460 active; in the data active = inhibition above about 9.5%
# PP1 counter 3x = counter-screen for PP5 inhibitors: human PP1 phosphatase inhibition. shares compounds with PP5 inh. PP1 enzyme, fluorescent phosphatase substrate. inhibition, % at 6.7 µM. 4% of 460 active. AID 2355; in the data active = inhibition above about 16%
# Hits are given with their value; - = inactive; . = no result shown. An excerpt weighted towards active compounds, which were near 2.8% of everything screened.
SMILES,Rev-erbA mod,PP1 inh,GASC-1 inh,PP5 inh,KLK7 zymogen act,PG9 Ab binder,others
Cc1cccc(C(C)C)c1NC(=O)c1ccc(COc2ccc3c(C)cc(=O)oc3c2)cc1,-,17.3,-,-,-,-,
O=C(NC1CCCCN(Cc2cccc(Cl)c2)C1=O)c1ccc(F)c(F)c1 (stereo not drawn),-,.,.,.,-,.,
COc1ccc(CCn2c(O)cc3nn(-c4nc5ccccc5s4)c(=O)c-3c2C)cc1,-,17.3,-,-,-,-,
O=C(NCc1ccccc1)[C@H]1CCCN1C(=O)[C@H]1CCCN1C(=O)c1ccc(F)cc1F,-,.,.,.,-,-,
COc1ccccc1/C=N/Nc1cc(N(C)C)nc(N(C)C)n1,-,-,-,18,-,-,PP5 inh confirm=30;PP1 counter 3x=-
Cc1cc(-c2ccccc2)nc(N/N=C/c2ccccc2)n1,-,-,-,-,-,-,
CCC(=O)Nc1nn(C)c2nc3c(C)cccc3cc12,-,-,-,-,-,-,
CCCCOc1ccc(C(=O)NCCOc2cccc(OC)c2)cc1,-,-,-,9.8,-,-,PP5 inh confirm=-;PP1 counter 3x=-
CCc1ccc(CCNC(=O)OC2CC3CC2[C@H]2CCCCN2[C@H]3Cc2ccccc2)cc1 (stereo partly drawn),-,.,.,.,-,.,
Cc1cc(OCC(F)(F)C(F)(F)C(F)(F)C(F)(F)C(F)(F)C(F)F)nc(N)n1,-,-,-,15,-,-,PP5 inh confirm=-;PP1 counter 3x=-
Cc1cc(C(=O)N(C2CCCCC2)C2CCCCC2)no1,-,-,-,9.7,-,-,PP5 inh confirm=-;PP1 counter 3x=-
O=C(c1cc2sccc2n1Cc1ccccc1)N1CCN(c2nc3ccccc3s2)CC1,-,15.3,-,-,-,-,
Cc1cccc(N/C(N)=N/c2nc3c(c(=O)[nH]2)CCCC3)c1,-,-,-,13,-,-,PP5 inh confirm=-;PP1 counter 3x=-
COC(=O)[C@]12C[C@H](CC(=O)N3CCN(C(=O)c4ccco4)CC3)C(=O)N(CCC3=CCCCC3)C1=C[C@H](COCc1ccccc1)O[C@@H]2C,-,.,.,.,-,-,
Cc1ccccc1NC1=C/C(=N\S(=O)(=O)c2cccs2)c2ccccc2C1=O,-,-,-,15,-,-,PP5 inh confirm=51;PP1 counter 3x=-
COc1ccccc1CC(=O)O/N=C(\N)Cc1cccc2ccccc12,-,-,-,12.0,-,-,PP5 inh confirm=-;PP1 counter 3x=-
Nc1nc(-c2ccccc2)c(-c2ccccc2)n1N,-,-,-,-,-,-,
Cc1c(C(=O)Nc2nc(-c3ccccn3)cs2)oc2ccccc12,.,16.1,.,-,.,.,
NC(=O)c1ncn([C@@H]2O[C@H](C(=O)N[C@H](Cc3c[nH]c4ccccc34)C(=O)N3CCN(CC(=O)N4CCCC4)CC3)[C@@H](O)[C@H]2O)n1,-,.,.,.,-,-,
Cc1[nH]n(-c2ccccc2)c(=O)c1C(C[N+](=O)[O-])c1ccc(F)cc1 (stereo not drawn),-,-,-,12.6,-,-,PP5 inh confirm=-;PP1 counter 3x=-
COc1ccc(C2C/C(=N\O)C(C)(C)O2)cc1 (stereo not drawn),-,17.1,-,-,-,-,
COc1cc(C(=O)NS(=O)(=O)c2ccccc2C)ccc1Cc1cn(C)c2ccc(NC(=O)OC3CCCC3)cc12,.,23.7,-,-,.,.,
Cc1cc(O)cc(=O)n1-c1cccc([N+](=O)[O-])c1,-,.,.,.,-,-,
CN1CCC(NC(=O)Nc2ccc(Br)cc2)CC1,-,-,-,13,-,-,PP5 inh confirm=-;PP1 counter 3x=-
C[C@@H]1OC(C2CCCCC2)N(C)[C@H]2C[C@H]3c4[nH]c5c(-c6ccccc6)cccc5c4CCN3C(=O)[C@@H]12 (stereo partly drawn),-,.,.,.,-,-,
SMILES,Rev-erbA mod,PP1 inh,GASC-1 inh,PP5 inh,KLK7 zymogen act,PG9 Ab binder,others
Cc1ccc(/C=N/Nc2nncc(-c3ccccc3)n2)o1,-,-,-,-,-,-,
CCn1c(SCc2ccc(Cl)cc2)nc2nc3c(cc2c1=O)CCCC3,-,-,-,-,-,-,
O=C(CN1C(=O)NC(c2ccccc2)(c2ccccc2)C1=O)Nc1cccnc1Cl,-,-,-,12,-,-,PP5 inh confirm=-;PP1 counter 3x=-
COc1cccc(-c2nn3c(-c4ccccn4)nnc3s2)c1,-,16.8,-,-,-,-,
COc1ccc(/C=N/Nc2cc(N(C)C)nc(N(C)C)n2)cc1,-,-,-,14,-,-,PP5 inh confirm=43;PP1 counter 3x=-
Cc1ccc(C2=CC(c3ccccc3)n3ncnc3N2)cc1 (stereo not drawn),-,-,-,-,53.4,-,
CCCN(CC1CC1)c1nc(N)c2c(N)nc(OC)cc2c1C#N,-,-,-,11.9,-,-,PP5 inh confirm=38.8;PP1 counter 3x=-
Cc1ccccc1Cn1cc(COC(=O)N(C)Cc2ccccc2)nn1,-,.,.,.,-,.,
Cc1ccc(-n2c(SC/C=C/c3ccccc3)nnc2-c2ccco2)cc1,-,.,.,.,-,.,
CN(C)C(=O)Cn1c(SCC(=O)NC2CCCCC2)nc2ccccc21,-,-,-,10.0,-,-,PP5 inh confirm=-;PP1 counter 3x=-
Cc1nc2ccccc2c2oc(C(=O)NCCCN3CCCC3=O)cc12,-,-,-,-,-,-,
COCCn1c(SCC(=O)Nc2ccc(F)cc2)nc2c(oc3ccccc32)c1=O,-,-,-,-,-,-,
Cc1cc(=O)[nH]c(SCC(=O)Nc2cccc(Cl)c2F)n1,-,.,.,.,-,.,
CCOC(=O)c1c(C)[nH]c(C)c1C(=O)COC(=O)/C=C/c1cccc(C(F)(F)F)c1,-,-,-,11.5,-,-,PP5 inh confirm=-;PP1 counter 3x=-
COc1ccc(OCCNC(=O)c2cccc(Oc3ccc(C(F)(F)F)cc3[N+](=O)[O-])c2)cc1,-,-,-,10.5,-,-,PP5 inh confirm=-;PP1 counter 3x=-
COC(=O)c1cc(-c2ccc(Cl)s2)c(=O)n2c1CCC2,-,.,.,.,-,.,
COc1cccc2c1C(=O)c1c(O)c3c(c(O)c1C2=O)C[C@@](O)(C(=O)CO)C[C@@H]3O[C@H]1C[C@H](N)[C@@H](O)[C@H](C)O1,-,-,-,-,.,.,
CN(C)c1cc(N/N=C\c2ccccc2)nc(N(C)C)n1,-,-,-,16,-,-,PP5 inh confirm=38;PP1 counter 3x=-
CCN(CC)S(=O)(=O)c1ccc(NC(=O)c2cc(-c3cccs3)nc3ccccc23)cc1,-,-,-,-,-,-,
O=C(OCc1cn(Cc2cccc(Cl)c2)nn1)N1CCCC1,-,.,.,.,-,.,
CCN(CC)c1ccc(C(=O)NC(=S)Nc2cc(S(=O)(=O)N3CCOCC3)ccc2-n2cncn2)cc1,-,-,-,18,-,-,PP5 inh confirm=-;PP1 counter 3x=-
O=C(CN1C(=O)c2ccccc2C1=O)Nc1cccc(S(=O)(=O)Nc2ccccc2Cl)c1,-,-,-,12,-,-,PP5 inh confirm=-;PP1 counter 3x=-
CCN(CC)C(=O)CC[C@H]1CC[C@]2(CCCN(C(=O)c3ccco3)C2)O1,-,.,.,.,-,.,
O=C(c1ccc(Cl)cc1)C(CN1CCCCC1)c1ccccc1 (stereo not drawn),-,-,-,-,-,-,
CCn1c2ccccc2c2cc(NC(=O)COC(=O)c3ccc(F)cc3Cl)ccc21,-,.,.,.,-,.,
O=C(NCC1COCCO1)C1CCN(S(=O)(=O)c2ccc(Br)s2)CC1 (stereo not drawn),-,.,.,.,-,.,
